From PubChem BioAssay
The source made the active and inactive calls.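 Rule for the calls, unless noted: active = compounds lowering colon cancer cell viability after pretreatment blocking the GSK3B kinase; inactive = the rest.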

Experiments:
[1] = stimulators of insulin release from INS-1E, primary screen, cell-based, 5 mM glucose, NPC library (AID 1117329;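 active = compound raises insulin release from rat beta cells at 5 mM glucose, no numeric limit stated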); conditions: rat INS-1E insulin secretion, at 10 µM, stronger effect = higher value
[2] = growth inhibition of GSK3B-pretreated HCT116 cells – cell-based, CellTiter-Glo, 0.2 to 20 µM (AID 1117336); conditions: HCT116 viability after GSK3B inhibitor, at 20 µM, stronger effect = higher value
[3] = inhibition of endothelial tube formation, primary screen, imaging, VEGF stimulated, CD31 staining, tube area, NPC library (AID 1117340;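 active = compound that reduces growth-factor-driven endothelial tube area in a mixed cell culture, no cutoff stated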); conditions: VEGF-stimulated ADSC/ECFC co-culture, at 10 µM, stronger effect = higher value
[4] = glucagon-like peptide 1 release enhancers, primary assay, NCI-H716 cell line, NPC library (AID 1117341;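 active = compound raises GLP1 secretion from the human gut endocrine cells, with no numeric limit stated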); conditions: NCI-H716 cells, at 10 µM, stronger effect = higher value
[5] = HCT116 colon cancer cell growth inhibition, primary screen, CellTiter-Glo luminescence, NPC library (AID 1117342;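 active = compounds that lower survival of HCT116 colon cancer cells in the luminescence readout, no numeric limit stated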); conditions: at 20 µM (top of the series)
[6] = CellTiter-Glo luminescent readout of SW480 viability loss, NPC library primary (AID 1117343;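 active = compounds that lower viability of the colon cancer cells in the luminescence readout, with no numeric limit stated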); conditions: CellTiter-Glo luminescence; at 20 µM (top of the series)
[7] = decreased DLD-1 cellular survival, CellTiter-Glo luminescent readout, NPC compound collection, primary HTS (AID 1117346;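 active = compounds that lower survival of DLD-1 colon cancer cells in the luminescence readout, no cutoff given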); conditions: DLD-1 viability, CellTiter-Glo luminescence; at 20 µM (top of the series)
[8] = target: 6-phosphogluconate dehydrogenase, decarboxylating (Homo sapiens) (UniProt P52209); experiment: 6PGD enzyme inhibitors, primary screen, biochemical, human, recombinant enzyme, NADPH absorbance (AID 1159550;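 active = at least 20% inhibition of 6-phosphogluconate dehydrogenase activity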); conditions: recombinant 6PGD, NADPH absorbance 341 nm; at 10 µM; stronger effect = higher value
[9] = differential killing of epithelial or mesenchymal cells, primary screen, imaging, PC-3E GFP, TEM4-18 mCherry, co-culture (AID 1345086;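 active = compounds killing one labelled cell type while sparing the other, by normalised counts and ratio limits, not self-fluorescent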;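 for all read-outs here: cells exposed to compound for 72 h before imaging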;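 for red/green cell ratio (normalised): normalised mesenchymal count divided by normalised epithelial count so high means epithelial killing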); conditions: imaging cell counts, at 1 µM; for red/green cell ratio (normalised): actives lie on both sides, counts scaled to control wells, 1 = unselective
[10] = measured here: epithelial PC-3E GFP cell survival
[11] = measured here: mesenchymal TEM4-18 mCherry cell survival

Sequence of 6-phosphogluconate dehydrogenase, decarboxylating (Homo sapiens) (P52209 whole entry, looked up): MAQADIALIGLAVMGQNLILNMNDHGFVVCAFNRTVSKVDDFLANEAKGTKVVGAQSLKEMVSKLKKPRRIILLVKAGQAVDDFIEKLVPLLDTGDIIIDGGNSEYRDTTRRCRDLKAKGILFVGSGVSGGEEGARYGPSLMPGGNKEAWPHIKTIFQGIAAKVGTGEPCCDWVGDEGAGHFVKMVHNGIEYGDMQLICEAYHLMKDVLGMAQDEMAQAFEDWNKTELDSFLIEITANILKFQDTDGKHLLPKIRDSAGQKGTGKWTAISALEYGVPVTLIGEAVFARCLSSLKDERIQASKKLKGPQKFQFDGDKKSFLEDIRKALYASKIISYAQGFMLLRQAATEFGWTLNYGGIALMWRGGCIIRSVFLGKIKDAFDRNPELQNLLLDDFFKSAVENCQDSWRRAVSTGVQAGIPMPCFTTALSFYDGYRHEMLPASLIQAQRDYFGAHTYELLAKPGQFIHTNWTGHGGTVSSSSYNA

SMILES	insulin secretion stimulation [1]	viability decrease [2]	tube area decrease [3]	GLP1 secretion stimulation [4]	inhibition of viability [5]	viability decrease (inhibition) [6]	viability decrease (inhibition) [7]	inhibition [8]	red/green cell ratio (normalised) [9]	normalised cell number [9, 10]	normalised cell number [9, 11]
COc1cccc(OC)c1C(=O)N[C@@H]1C(=O)N2[C@@H]1SC(C)(C)[C@@H]2C(=O)O	0.6% (inactive)	-3.9% (inactive)	-4.7% (inactive)	-0.3% (inactive)	-7% (inactive)	17.4% (inactive)	-4.8% (inactive)	17.4% (inactive)	1 (inactive)	1.16	1.15
Nc1c2ccccc2nc2ccccc12	39.7% (active)	49.2% (active)	81.5% (active)	11.4% (inactive)	105% (active)	107% (active)	49% (active)	-6.58% (inactive)	0.95 (inactive)	0.63	0.6
CCCCN(CCCC)CCCOC(=O)c1ccc(N)cc1	0.7% (inactive)	-47.6% (inactive)	18.7% (inactive)	0.7% (inactive)	15% (inactive)	21.3% (inactive)	-4.6% (inactive)	-3.82% (inactive)	1.16 (inactive)	1.04	1.2
